The values that follow come from PubChem BioAssay.

For assay [1], the system named is Wnt5a (protein binding on small-molecule microarray). In words: Wnt5a binders on small-molecule microarray, primary screen, biophysical, 635/667 nm fluorescence (AID 1142).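 Further: fluorescence read at 667 nm with signal to noise per printed feature.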 The following applies: 635 nm fluorescence, higher = more signal.
Assay [2] in a line: cell viability in Huh7 cells, primary screen, cytotoxicity control for HCV replication inhibitor project, CellTiter-Glo luminescence, basal, 48 h (AID 1143).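 Further: Huh7 hepatoma cells carrying a hepatitis C replication reporter with no stimulus; test concentration not given here.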 As to conditions: Huh7 HCV replicon, higher = more signal, called active from +8 up or from −8 down. On the technique in general: ATP-based viability assays read luminescence as a measure of living cells.
Assay [3] is described as follows: P. aeruginosa biofilm formation inhibitors, primary screen, PAO1 strain, BacTiter-Glo luminescence, LB-PBS (AID 1144). As to conditions: 12 h, higher = more signal.
Assay [4] in a line: CREB reporter modulators without forskolin, primary screen, cell-based, PC12, CRE-LacZ reporter, unstimulated (AID 1145). The following applies: no forskolin, luminescence, 4.5 h, higher = more signal, called active from +8 up or from −8 down.
The nature of assay [5]: CREB reporter modulators under forskolin, primary screen, cell-based, PC12, CRE-LacZ reporter, forskolin-stimulated (AID 1146).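 Further: PC12 cells with 6xCRE LacZ reporter stimulated by forskolin 10 µM; beta-galactosidase reporter signal reflecting CREB driven transcription.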 As to conditions: luminescence, 4.5 h, higher = more signal, called active from +8 up or from −8 down.
In assay [6] the target is Streptavidin (Streptomyces avidinii) (UniProt P22629). In words: streptavidin binders on small-molecule microarray, primary screen, artefact control for SMM compound annotation, biophysical, 635/667 nm fluorescence (AID 1147).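 Further: signal reflects streptavidin binding to arrayed compounds as a control protein.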 The following applies: streptavidin binding, higher = more signal.
Assay [7] is described as follows: small-molecule binders of probe aInhba, primary screen, biochemical, small-molecule microarray, 635/667 nm fluorescence (AID 1148).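 Further: score merges 667nm spot fluorescence with signal-to-noise for antibody binding to printed compounds.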 The following applies: higher = more signal.
Assay [8] addresses Torsin-1A (Homo sapiens) (UniProt O14656). In words: torsin A binders from cell lysate, primary screen, small-molecule microarray, wild-type, 635/667 nm (AID 1149). As to conditions: COS7 hTOR1A-WT lysate, 635 nm fluorescence, higher = more signal.
For assay [9] the target is unchanged. In words: small-molecule binders of mutant TOR1A in lysate, primary screen, cell lysate, small-molecule microarray, COS7 lysate, 635/667 nm fluorescence (AID 1150).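 Further: score pools 667 nm emission and signal to noise measuring lysate protein binding.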 The following applies: COS7 hTOR1A mutant lysate, 635 nm fluorescence, higher = more signal.
Assay [10] deals with Sonic hedgehog protein (Shh). The experiment in a line: small-molecule binders of Shh protein, primary screen, biochemical, small-molecule microarray, 635/667 nm fluorescence (AID 1151).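 Further: Shh protein binding to compounds spotted on small-molecule microarray slides; score combines spot fluorescence intensity with signal-to-noise across triplicate slides.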 The following applies: small-molecule microarray binding, 635 nm fluorescence; higher = more signal.
Assay [11] can be described thus: E. coli DRC41 culture turbidity changes, primary screen, E. coli filamentation inducer project, strain DRC41, OD650, 48 h (AID 1152).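 Further: E. coli MC1000 strain DRC41 lacking acrAB efflux pump and sulA.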 The following applies: E. coli DRC41 (acrAB sulA), higher = more signal, called active from +8 up or from −8 down.
Assay [12] is described as follows: small-molecule binders of probe aLefty1, primary screen, biochemical, small-molecule microarray, 635/667 nm fluorescence (AID 1153).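 Further: score merges spot fluorescence with signal-to-noise ratio from the scanned slide images.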 As to conditions: higher = more signal.
A short description of assay [13]: PSAC antagonists in infected red cells, primary screen, cell-based, P. falciparum Indochina, OD700, 1 h (AID 1154). The following applies: P. falciparum Indochina infected RBC osmotic lysis, higher = more signal, called active from +8 up or from −8 down.
The nature of assay [14]: PSAC antagonists in infected red cells, primary screen, cell-based, P. falciparum Indochina, OD700, 2 h (AID 1155).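 Further: lysis reports solute entry through the parasite surface anion channel PSAC; channel blockers reduce lysis of infected cells.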 As to conditions: P. falciparum Indochina infected erythrocytes, osmotic lysis OD700; higher = more signal, called active from +8 up or from −8 down.
A short description of assay [15]: osmotic lysis modulators in infected erythrocytes, primary screen, PSAC antagonist project, cell-based, P. falciparum Indochina, OD700, 3 h (AID 1156). As to conditions: higher = more signal, called active from +8 up or from −8 down.
A short description of assay [16]: PSAC antagonists in infected red cells, primary screen, cell-based, P. falciparum Indochina, OD700, 18 h (AID 1157). The following applies: P. falciparum Indochina infected erythrocytes, osmotic lysis OD700, 18 h; higher = more signal, called active from +8 up or from −8 down.
Assay [17] can be described thus: modulators of S6 phosphorylation in cells, primary screen, cell-based, A549, cytoblot, luminescence, serum-stimulated (AID 1158).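 Further: serum-stimulated A549 lung adenocarcinoma cells; signal is phosphorylated S6 detected by cytoblot immunostaining with HRP secondary.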 As to conditions: A549 phospho-S6 cytoblot, 5 h, higher = more signal.
Assay [18] concerns the target NADPH oxidase 2 (Homo sapiens) (UniProt P04839). The experiment in a line: NOX2-dependent H2O2 signal modulators, primary screen, NOX inhibitor project, cell-based, HEK293-NOX2, PMA-stimulated, Amplex Red fluorescence (AID 1159). Further: test concentration not given here. As to conditions: 45 min, higher = more signal, called active from +8 up or from −8 down.
The target in assay [19] is NADPH oxidase 4 (Homo sapiens) (UniProt Q9NPH5). In words: NOX4-dependent H2O2 signal modulators, primary screen, NOX inhibitor project, cell-based, HEK293-NOX4, tetracycline-induced, Amplex Red fluorescence (AID 1160). The following applies: 45 min, higher = more signal, called active from +8 up or from −8 down.
Assay [20] concerns the target NADPH oxidase 5 (Homo sapiens) (UniProt Q96PH1). The experiment in a line: NOX5-dependent H2O2 signal modulators, primary screen, NOX inhibitor project, cell-based, HEK293-NOX5, Amplex Red fluorescence (AID 1161). As to conditions: HEK293-NOX5, ionomycin, 45 min, higher = more signal.

Calls of active or inactive are those of the source. Unless noted, how the calls were made is not given here.

Chain of Streptavidin (Streptomyces avidinii) (P22629 whole entry, looked up): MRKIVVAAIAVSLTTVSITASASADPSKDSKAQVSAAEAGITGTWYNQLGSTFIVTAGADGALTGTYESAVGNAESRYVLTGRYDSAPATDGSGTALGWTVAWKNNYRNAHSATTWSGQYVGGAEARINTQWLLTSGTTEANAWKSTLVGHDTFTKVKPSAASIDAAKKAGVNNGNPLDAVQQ
Chain of NADPH oxidase 4 (Homo sapiens) (Q9NPH5 whole entry, looked up): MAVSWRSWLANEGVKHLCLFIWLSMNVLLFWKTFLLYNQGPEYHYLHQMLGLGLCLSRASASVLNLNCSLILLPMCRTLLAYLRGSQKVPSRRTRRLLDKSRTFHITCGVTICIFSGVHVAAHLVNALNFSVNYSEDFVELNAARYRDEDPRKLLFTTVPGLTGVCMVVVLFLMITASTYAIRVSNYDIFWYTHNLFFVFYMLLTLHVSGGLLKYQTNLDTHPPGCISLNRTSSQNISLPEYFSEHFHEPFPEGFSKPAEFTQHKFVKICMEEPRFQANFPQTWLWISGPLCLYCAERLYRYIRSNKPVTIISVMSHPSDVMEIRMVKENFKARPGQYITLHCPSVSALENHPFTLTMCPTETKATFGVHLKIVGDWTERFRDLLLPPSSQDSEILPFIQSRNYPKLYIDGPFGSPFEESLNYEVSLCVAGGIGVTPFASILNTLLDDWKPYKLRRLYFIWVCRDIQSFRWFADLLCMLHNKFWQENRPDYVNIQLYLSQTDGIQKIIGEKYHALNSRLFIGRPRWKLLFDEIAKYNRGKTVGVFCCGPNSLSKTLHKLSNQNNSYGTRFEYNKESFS
Chain of Torsin-1A (Homo sapiens) (O14656 whole entry, looked up): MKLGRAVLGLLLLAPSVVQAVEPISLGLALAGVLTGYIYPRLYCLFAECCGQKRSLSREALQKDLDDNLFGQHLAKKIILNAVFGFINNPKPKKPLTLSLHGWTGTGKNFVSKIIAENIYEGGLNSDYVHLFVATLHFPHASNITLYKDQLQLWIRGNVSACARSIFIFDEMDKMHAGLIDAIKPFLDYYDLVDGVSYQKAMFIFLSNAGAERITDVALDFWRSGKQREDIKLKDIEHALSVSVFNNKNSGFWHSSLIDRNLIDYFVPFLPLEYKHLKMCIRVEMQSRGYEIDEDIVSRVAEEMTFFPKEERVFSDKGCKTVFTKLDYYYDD
Chain of NADPH oxidase 5 (Homo sapiens) (Q96PH1 whole entry, looked up): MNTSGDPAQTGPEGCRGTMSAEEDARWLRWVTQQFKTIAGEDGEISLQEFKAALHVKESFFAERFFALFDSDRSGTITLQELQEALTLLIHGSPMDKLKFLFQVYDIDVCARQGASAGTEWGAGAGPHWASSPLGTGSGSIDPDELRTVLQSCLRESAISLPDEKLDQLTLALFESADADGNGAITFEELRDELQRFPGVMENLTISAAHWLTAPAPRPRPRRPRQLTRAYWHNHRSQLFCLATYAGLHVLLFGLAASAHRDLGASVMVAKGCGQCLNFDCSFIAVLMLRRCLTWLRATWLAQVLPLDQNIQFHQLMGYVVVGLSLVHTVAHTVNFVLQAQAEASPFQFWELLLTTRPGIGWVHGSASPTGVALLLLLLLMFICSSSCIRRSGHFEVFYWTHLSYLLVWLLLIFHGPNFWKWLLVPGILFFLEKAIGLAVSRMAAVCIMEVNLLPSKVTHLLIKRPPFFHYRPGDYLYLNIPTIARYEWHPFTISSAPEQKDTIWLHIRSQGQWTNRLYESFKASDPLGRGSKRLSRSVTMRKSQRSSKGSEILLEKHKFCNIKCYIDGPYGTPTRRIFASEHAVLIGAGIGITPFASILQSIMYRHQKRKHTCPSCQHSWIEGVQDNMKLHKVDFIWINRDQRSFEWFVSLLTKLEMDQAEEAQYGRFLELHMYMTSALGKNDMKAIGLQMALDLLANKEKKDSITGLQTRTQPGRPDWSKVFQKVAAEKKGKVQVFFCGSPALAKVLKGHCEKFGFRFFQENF
Chain of NADPH oxidase 2 (Homo sapiens) (P04839 whole entry, looked up): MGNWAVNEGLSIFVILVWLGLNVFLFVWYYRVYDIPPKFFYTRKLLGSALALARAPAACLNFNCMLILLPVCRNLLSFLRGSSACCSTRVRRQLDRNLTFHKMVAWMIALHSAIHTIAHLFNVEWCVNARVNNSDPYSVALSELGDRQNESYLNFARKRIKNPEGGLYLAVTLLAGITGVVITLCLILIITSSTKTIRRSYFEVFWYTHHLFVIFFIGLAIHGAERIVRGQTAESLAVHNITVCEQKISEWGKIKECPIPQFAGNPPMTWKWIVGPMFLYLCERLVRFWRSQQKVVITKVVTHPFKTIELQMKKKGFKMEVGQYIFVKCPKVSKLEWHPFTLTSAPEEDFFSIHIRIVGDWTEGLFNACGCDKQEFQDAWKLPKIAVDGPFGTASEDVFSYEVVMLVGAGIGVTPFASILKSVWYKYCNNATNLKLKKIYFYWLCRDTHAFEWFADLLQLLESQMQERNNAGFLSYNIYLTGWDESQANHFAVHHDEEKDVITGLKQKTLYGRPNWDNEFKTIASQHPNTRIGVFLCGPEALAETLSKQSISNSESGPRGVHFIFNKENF

Consider `CC(=O)c1ccc(C(O)C2C=CC3C(=O)N(c4ccccc4)C(=O)C3N2Nc2ccc(C(C)C)cc2)cc1` (stereo not given), for which the composite z-score was 0.0129 in [1]; 1.43 in assay [6]; 0.361 in assay [7]; -0.127 with Torsin-1A (Homo sapiens) [8]; 0.135 with Torsin-1A (Homo sapiens) [9]; 0.295 in assay [10]. This compound also yielded a composite z-score in assay [12] of 0.281. The z-score in assay [2] is -1.16 (inactive); in assay [3], -0.853 (inactive); in assay [4], 1.4 (inactive); in [5], -0.17 (inactive); in assay [11], -1.08 (inactive); in assay [13], 12.7 (active). For the same compound, the z-score in [14] was 3.03 (inactive); in [15], 1.42 (inactive); in assay [16], 1.47 (inactive); in assay [17], -0.617; in assay [18], -1.6 (inactive); in [19], -1.6 (inactive). Moreover, in assay [20], the z-score is -2.08.

As to `COC(=O)C1(Cc2ccccc2)C=C2C(=C(C)C(=O)C2C)CN1` (stereo not given), the composite z-score was 0.266 in assay [1]; 0.621 in assay [6]; 0.155 in assay [7]; 0.103 with Torsin-1A (Homo sapiens) [8]; 0.0914 in the assay with Torsin-1A (Homo sapiens) [9]; -0.691 in assay [10]. Moreover, the composite z-score in [12] came out at 0.695. Besides, the z-score in assay [2] is -0.723 (inactive); in assay [3], 0.454 (inactive); in assay [4], 0.0075 (inactive); in assay [5], 0.727 (inactive); in assay [11] it was -0.492 (inactive); in assay [13], 0.756 (inactive). The z-score in [14] was -0.425 (inactive); in [15], -0.662 (inactive); in assay [16], -1.2 (inactive); in assay [17], 2.47; in assay [18], 0.436 (inactive); in assay [19], -0.568 (inactive). Besides, in assay [20], the z-score is -4.

Consider `C=C(COC)C(=O)CC[C@H](OC(=O)c1cccnc1)c1ccc(OCCO)cc1`, for which the composite z-score in assay [1] stood at 0.965; in [6], 0.257; in assay [7] it was 0.103; in the assay with Torsin-1A (Homo sapiens) [8], 0.613; with Torsin-1A (Homo sapiens) [9], 1.43; in assay [10], 2.4. Besides, in assay [12], the composite z-score is -0.285. Also, the z-score in [2] was -2.1 (inactive); in [3], 0.385 (inactive); in [4], 1.54 (inactive); in assay [5] it was 0.755 (inactive); in assay [11], -0.367 (inactive); in assay [13], 9.54 (active). Also, the z-score was 1.2 (inactive) in assay [14]; 0.247 (inactive) in assay [15]; 0.553 (inactive) in assay [16]; -0.271 in assay [17]; -0.253 (inactive) in [18]; 0.592 (inactive) in [19]. Besides, the z-score in assay [20] was -1.26.

For the compound `C=CC[C@]1(C(=O)NCC(O)CO)COC(c2ccc(OCCCO)cc2)=N1` (stereo not given in full), the composite z-score in assay [1] was 0.359; in assay [6] it was -0.486; in assay [7] it was 0.109; with Torsin-1A (Homo sapiens) [8], 0.185; with Torsin-1A (Homo sapiens) [9] it was 1.03; in [10], -0.495. Besides, the composite z-score in [12] was 0.174. Also, the z-score in [2] is 0.154 (inactive); in assay [3], -0.055 (inactive); in assay [4], 0.792 (inactive); in assay [5], -0.282 (inactive); in [11], -0.353 (inactive); in [13] it was 3.8 (inactive). Moreover, the z-score is 0.203 (inactive) in assay [14]; 0.99 (inactive) in assay [15]; 0.545 (inactive) in [16]; 0.18 in assay [17]; -0.261 (inactive) in [18]; 0.914 (inactive) in [19]. The compound also yielded a z-score in assay [20] of 0.462.
